Laboratory results taken from PubChem BioAssay (NCATS).
Inconclusive results are not listed. Active and inactive are the calls of the source. Unless noted, the call rests on the fitted dose curve; in most records, active means well fitted curve in the direction sought with a large enough effect; inconclusive means small, poorly fitted or top-dose-only effect, or another doubt; inactive means no such curve, though single readings can be large; an effect the other way counts as inactive or inconclusive.

Assays:
[1] = target: Cytochrome P450 3A4 (Homo sapiens) (UniProt P08684); assay: qHTS Assay for Activators of Cytochrome P450 3A4 (AID 885); further: nearly all actives have a fitted effect of over 65% in size
Procedure, shortened: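 20nM CYP3A4 + 25uM Luciferin-PPXE (=KM), 200mM KPO4; cpd 10 min RT; NADPH regen, 60 min RT; stop w/ detection buffer, 20 min; luminescence. Normalized to 57 uM ketoconazole.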

[2] = target: Cytochrome P450 2C9 (Homo sapiens) (UniProt P11712); assay: qHTS Assay for Inhibitors and Substrates of Cytochrome P450 2C9 (AID 883); further: nearly all actives have a fitted effect of over 60% in size; further: potency means the concentration at half of the fitted maximal effect; on activity change, negative = inhibition: on the % scale 0 is the no-effect control and ±100 the full control effect
Procedure, shortened: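 10nM CYP2C9 + 100uM Luciferin-H (=KM), 25mM KPO4; cpd 10 min 37C; NADPH regen, 60 min 37C; stop/detect with P450 Glo-Buffer 20 min; luminescence. Norm. to 57uM sulphaphenazole as full inhibition.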

[3] = target: Cytochrome P450 2D6 (Homo sapiens) (UniProt P10635); assay: qHTS Assay for Inhibitors and Substrates of Cytochrome P450 2D6 (AID 891);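 further: luciferin methyl ether substrate demethylated by CYP2D6 with NADPH regeneration; on the % scale 0 is the no-effect control and ±100 the full control effect; nearly all actives have a fitted effect of over 60% in size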
Procedure, shortened: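 Human CYP2D6 (5 nM) with 30 uM Luciferin-ME EGE (at Km) in 100 mM KPO4, compound preincubated 10 min, then NADPH regeneration system for 60 min at room temperature. Luciferin read by luminescence; normalized to 1.43 uM quinidine.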

[4] = target: 3',5'-cyclic-AMP phosphodiesterase 4B (Homo sapiens) (UniProt Q07343); assay: qHTS Assay for Inhibitors of PDE-IV (AID 607; active means well fitted activation curve with a large enough effect in the main read-out, with a control signal flat, not every such curve was filed as active; further: potency means the concentration at half of the fitted maximal effect)
Procedure, shortened: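 ACTOne HEK293 cells carry a modified cAMP-gated CNG channel and express endogenous PDE4; plated 1000 cells/well, compounds up to 22.9 uM final. Membrane-potential dye fluorescence (ex 535/em 590) was read; parental cells received 10 uM forskolin + 100 uM RO 20-1724.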

[5] = Cell Viability - Mesenchymal (AID 546);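 further: cells exposed to compound for 40 hours before reading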
Procedure, shortened: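 Human kidney mesenchymal cells from normal renal glomeruli, 1000 cells/well, rested 5 hr at 37 °C, then treated 40 hr at 37 °C in complete medium. Cellular ATP read by CellTiter-Glo luminescence; AC50 from Hill-equation fits.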

[6] = Cellular Toxicity (caspase-3) HepG2 (AID 654);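 further: cells exposed to compound for 16 hours before reading; 0% = DMSO alone and 100% = caspase signal from 100 µM tamoxifen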
Procedure, shortened: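 HepG2 cells (1500/well) in complete medium were treated with compounds for 16 hr at 37 °C. Caspase-3/7 activity was then read as luminescence from peptide-aminoluciferin cleavage. AC50 came from Hill fits, normalized to DMSO and 100 uM tamoxifen.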

[7] = Cellular Toxicity (caspase-3) Jurkat (AID 655); conditions: Jurkat caspase-3 activation, luminescence, DMSO = 0%, tamoxifen = 100%; at 92.2 µM (top of the series);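 further: cells exposed to compound for 16 h at 37 °C before reading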
Procedure, shortened: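 Jurkat cells (5000/well) in complete medium were treated with compounds for 16 hr at 37 °C, then Caspase-Glo 3/7 luminescence was read after 20 min at room temperature. Data normalized to DMSO (basal) and 100 uM tamoxifen (100%); AC50 from Hill fit.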

[8] = Cellular Toxicity (caspase-3) HUV-EC-C (AID 656)
Procedure, shortened: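 HUV-EC-C endothelial cells, 1000/well, were pre-incubated 5 hr at 37°C, then exposed to compounds for 16 hr at 37°C. Caspase-Glo 3/7 luminescence was read after 20 min at room temperature. AC50 came from Hill fits, normalized to DMSO and 100 uM tamoxifen.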

[9] = Cellular Toxicity (caspase-3) SHSY5Y (AID 657)
Procedure, shortened: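 SH-SY5Y human neuroblastoma cells (1500/well) were treated with compounds for 16 h at 37 °C, then Caspase-Glo 3/7 luminescence was read after 1 h at room temperature. Data normalized to DMSO and 10 uM staurosporine; AC50 from Hill fits.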

[10] = Cellular Toxicity (caspase-3) BJ (AID 658);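 further: 0% = DMSO basal and 100% = 10 µM staurosporine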
Procedure, shortened: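 BJ human foreskin fibroblasts, 1000 cells/well, treated 16 hours at 37 °C in complete medium; caspase 3/7 activity by Caspase-Glo luminescence after 1 hr at room temperature. Normalized to DMSO and 10 uM staurosporine; AC50 from Hill fits.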

[11] = Cellular Toxicity (caspase-3) MRC-5 (AID 659);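 further: 0% = DMSO basal and 100% = 10 µM staurosporine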
Procedure, shortened: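 MRC-5 human normal lung fibroblasts, 1500 cells/well, treated 16 h at 37 °C in complete medium. Caspase 3/7 measured by Caspase-Glo luminescence after 1 h at room temperature. Normalized to DMSO and 10 uM staurosporine; AC50 from Hill fit.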

[12] = Cellular Toxicity (caspase-3) Mesangial (AID 660)
Procedure, shortened: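 Human renal glomerular mesangial cells (1000/well) were treated with compounds for 16 h at 37 °C in complete medium, then caspase 3/7 activity was read by Caspase-Glo luminescence. Data were normalized to DMSO and 100 uM tamoxifen; AC50 from Hill fits.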

[13] = Cellular Toxicity (caspase-3) SK-N-SH (AID 661);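 further: 0% = DMSO basal and 100% = 10 µM staurosporine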
Procedure, shortened: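 SK-N-SH human neuroblastoma cells (1500/well) were treated with compounds for 16 hr at 37 °C in complete medium; caspase 3/7 activity was read by Caspase-Glo luminescence. AC50 came from Hill fits of data normalized to DMSO and 10 uM staurosporine.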

[14] = Cellular Toxicity (caspase-3) H-4-II-E (AID 663);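 further: cells exposed to compound for 16 hr before readout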
Procedure, shortened: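 Rat hepatoma H-4-II-E cells (1500/well) plated 5 hr, then exposed to compound titrations for 16 hr at 37 °C. Caspase-Glo 3/7 luminescence read after 20 min at RT; data normalized to DMSO and 100 uM tamoxifen, AC50 from Hill fits.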

[15] = Cellular Toxicity (caspase-3) Hek293 (AID 664);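 further: cells exposed to compound for 16 h at 37 °C before readout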
Procedure, shortened: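 HEK293 cells were exposed to compounds in complete medium for 16 hr at 37 °C, then caspase-3/7 activity was read by Caspase-Glo 3/7 luminescence after 20 min at room temperature. Data normalized to DMSO and 100 uM tamoxifen; AC50 from Hill fits.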

[16] = Cellular Toxicity (caspase-3) N2a (AID 665);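 further: compound exposure lasted 16 h at 37 °C before readout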
Procedure, shortened: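 Mouse N2a neuroblastoma cells (1500/well) were treated with compounds for 16 h at 37 °C, then caspase-3/7 activity was read by Caspase-Glo luminescence after 1 h at room temperature. Data were normalized to DMSO and 10 uM staurosporine; AC50 from Hill fits.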

[17] = Cellular Toxicity (caspase-3) NIH 3T3 (AID 666);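 further: caspase signal read after 16 h compound exposure; 0% = DMSO basal and 100% = 100 µM tamoxifen stimulation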
Procedure, shortened: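 Mouse NIH 3T3 fibroblasts (1000 cells/well) were treated with compound for 16 hr at 37°C in complete medium; caspase-3/7 activity was read by Caspase-Glo luminescence. Normalized to DMSO and 100 uM tamoxifen; AC50 from Hill fits.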

[18] = Cellular Toxicity (caspase-3) Renal Proximal Tubule (AID 667);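 further: cells exposed to compound for 16 hours at 37 °C before detection; 0% = DMSO basal and 100% = 10 µM staurosporine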
Procedure, shortened: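 Primary rat proximal tubule cells, 1000/well, 5 h plating at 37 °C, then compound 16 h at 37 °C. Caspase-Glo 3/7 reagent, 1 h RT, luminescence. Normalized to DMSO (basal) and 10 uM staurosporine (100%); Hill-fit AC50.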

[19] = target: Cytochrome P450 3A4 (Homo sapiens) (UniProt P08684); assay: qHTS Assay for Inhibitors and Substrates of Cytochrome P450 3A4 (AID 884); further: on the % scale 0 is the no-effect control and ±100 the full control effect; nearly all actives have a fitted effect of over 50% in size
Procedure, shortened: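 20 nM human CYP3A4 with 25 uM Luciferin-PPXE (at KM) in 200 mM KPO4, preincubated 10 min with compound; NADPH regeneration started a 60 min RT reaction. Luciferin detected by luminescence, normalized to 57 uM ketoconazole as full inhibition.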

[20] = target: Guanine nucleotide-binding protein G(i) subunit alpha-1 (Homo sapiens) (UniProt P63096); assay: qHTS Assay for Inhibitors of RGS12 GoLoco Motif Activity (Green Fluorophore) (AID 879);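 further: 0% = labeled peptide with Gαi1 and full inhibition = labeled peptide alone without protein; negative values mean loss of peptide binding seen as reduced polarization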
Procedure, shortened: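 Fluorescence polarization assay: 50 nM Gαi1 with 10 nM FITC-labeled RGS12 GoLoco peptide in 10 mM Tris pH 7.5, 150 mM NaCl, 0.1 mM GDP, 0.05% NP40, 10 min at room temperature with compound.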

Sequence of Cytochrome P450 3A4 (Homo sapiens) (P08684 whole entry, looked up): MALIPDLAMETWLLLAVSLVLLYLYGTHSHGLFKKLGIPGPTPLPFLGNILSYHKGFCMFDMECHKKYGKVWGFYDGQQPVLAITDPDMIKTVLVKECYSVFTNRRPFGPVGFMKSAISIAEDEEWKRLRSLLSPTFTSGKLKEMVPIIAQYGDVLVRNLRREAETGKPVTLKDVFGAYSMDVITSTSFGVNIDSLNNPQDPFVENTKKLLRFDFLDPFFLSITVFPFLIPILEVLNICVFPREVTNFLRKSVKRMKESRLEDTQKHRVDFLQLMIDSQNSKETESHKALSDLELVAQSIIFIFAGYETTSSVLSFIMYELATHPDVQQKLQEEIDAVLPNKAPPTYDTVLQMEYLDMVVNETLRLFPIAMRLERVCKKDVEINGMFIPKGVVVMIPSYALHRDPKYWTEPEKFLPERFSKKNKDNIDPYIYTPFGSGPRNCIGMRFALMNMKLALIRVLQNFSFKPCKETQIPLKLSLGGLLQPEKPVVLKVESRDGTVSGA
Sequence of 3',5'-cyclic-AMP phosphodiesterase 4B (Homo sapiens) (Q07343 whole entry, looked up): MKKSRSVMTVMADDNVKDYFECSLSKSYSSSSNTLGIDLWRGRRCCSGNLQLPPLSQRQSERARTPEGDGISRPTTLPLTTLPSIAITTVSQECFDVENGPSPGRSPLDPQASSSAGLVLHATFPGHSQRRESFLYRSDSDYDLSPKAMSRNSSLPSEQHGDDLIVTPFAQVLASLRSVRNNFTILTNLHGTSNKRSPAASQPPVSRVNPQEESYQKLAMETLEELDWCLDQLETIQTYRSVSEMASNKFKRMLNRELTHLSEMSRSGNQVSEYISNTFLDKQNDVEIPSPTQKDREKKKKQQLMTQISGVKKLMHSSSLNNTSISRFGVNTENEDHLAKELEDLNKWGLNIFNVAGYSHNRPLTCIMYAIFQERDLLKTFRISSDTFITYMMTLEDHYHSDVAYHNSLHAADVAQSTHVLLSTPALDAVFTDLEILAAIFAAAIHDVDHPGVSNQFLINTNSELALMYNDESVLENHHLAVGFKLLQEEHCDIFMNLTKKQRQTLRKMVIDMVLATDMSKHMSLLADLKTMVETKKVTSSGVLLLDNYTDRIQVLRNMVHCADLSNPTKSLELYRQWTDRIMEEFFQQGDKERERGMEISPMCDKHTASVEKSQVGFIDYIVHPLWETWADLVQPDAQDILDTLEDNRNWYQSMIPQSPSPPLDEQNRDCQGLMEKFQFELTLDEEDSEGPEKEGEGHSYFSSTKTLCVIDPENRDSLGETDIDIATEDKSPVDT
Sequence of Cytochrome P450 2C9 (Homo sapiens) (P11712 whole entry, looked up): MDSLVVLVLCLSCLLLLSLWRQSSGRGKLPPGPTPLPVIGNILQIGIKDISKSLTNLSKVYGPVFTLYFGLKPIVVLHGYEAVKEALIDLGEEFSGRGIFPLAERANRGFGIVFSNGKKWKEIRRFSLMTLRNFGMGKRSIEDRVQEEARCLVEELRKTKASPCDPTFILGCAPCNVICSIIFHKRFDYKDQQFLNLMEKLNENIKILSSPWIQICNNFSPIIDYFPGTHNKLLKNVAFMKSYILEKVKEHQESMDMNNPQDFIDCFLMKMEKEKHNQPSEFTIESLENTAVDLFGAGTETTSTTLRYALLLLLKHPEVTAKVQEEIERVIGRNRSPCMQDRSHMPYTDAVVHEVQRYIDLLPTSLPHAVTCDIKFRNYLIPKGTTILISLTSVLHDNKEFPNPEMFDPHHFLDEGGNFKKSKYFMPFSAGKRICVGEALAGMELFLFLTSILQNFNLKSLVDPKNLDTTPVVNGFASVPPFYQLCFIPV
Sequence of Cytochrome P450 2D6 (Homo sapiens) (P10635 whole entry, looked up): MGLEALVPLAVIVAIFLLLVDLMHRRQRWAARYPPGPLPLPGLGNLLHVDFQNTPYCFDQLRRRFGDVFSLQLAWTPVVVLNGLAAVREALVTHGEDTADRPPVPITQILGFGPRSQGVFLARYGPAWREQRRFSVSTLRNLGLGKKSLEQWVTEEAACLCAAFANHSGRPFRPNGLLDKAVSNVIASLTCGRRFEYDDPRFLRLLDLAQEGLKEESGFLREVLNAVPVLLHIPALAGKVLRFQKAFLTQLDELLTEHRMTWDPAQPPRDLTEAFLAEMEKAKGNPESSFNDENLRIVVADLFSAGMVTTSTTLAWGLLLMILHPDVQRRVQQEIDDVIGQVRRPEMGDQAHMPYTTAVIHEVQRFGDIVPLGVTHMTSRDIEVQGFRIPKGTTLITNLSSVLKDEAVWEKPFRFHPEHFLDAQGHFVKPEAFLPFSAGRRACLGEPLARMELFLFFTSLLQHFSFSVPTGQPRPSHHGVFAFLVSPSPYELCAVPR
Sequence of Guanine nucleotide-binding protein G(i) subunit alpha-1 (Homo sapiens) (P63096 whole entry, looked up): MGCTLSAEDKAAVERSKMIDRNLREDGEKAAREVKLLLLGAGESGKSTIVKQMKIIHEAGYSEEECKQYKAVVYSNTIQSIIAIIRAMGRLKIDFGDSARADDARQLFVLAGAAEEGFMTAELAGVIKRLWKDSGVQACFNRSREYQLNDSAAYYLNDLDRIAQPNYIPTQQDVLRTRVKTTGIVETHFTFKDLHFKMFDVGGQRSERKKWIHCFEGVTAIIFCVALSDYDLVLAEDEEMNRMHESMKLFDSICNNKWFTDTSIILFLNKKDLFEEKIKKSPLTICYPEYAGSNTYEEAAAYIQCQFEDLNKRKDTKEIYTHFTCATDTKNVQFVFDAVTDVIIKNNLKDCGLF

CN[C@H]1CC[C@@H](c2ccc(Cl)c(Cl)c2)c2ccccc21
inactive: outcome [1]

COC1=CC(=O)C[C@@H](C)[C@@]12Oc1c(Cl)c(OC)cc(OC)c1C2=O
inactive: Potency [2] | outcome [3]

CC(=O)C1=C(O)C=C2Oc3c(C(C)=O)c(O)c(C)c(O)c3[C@]2(C)C1=O
active: Potency [2] 6.3 nM
inactive: Potency [4] | outcome [1] | outcome [3]

O=C(O)c1cc2ccccc2c(Cc2c(O)c(C(=O)O)cc3ccccc23)c1O
inactive: Potency [4] | activity change, negative = inhibition [2] -15.3% [at 11.4 µM] | activity change, negative = inhibition [3] 6.29% [at 11.4 µM]

COc1cc(C[C@H]2C(=O)OC[C@@H]2Cc2ccc(OC)c(OC)c2)ccc1O
active: Potency [4] 3790 nM

C=Cc1ccccc1
inactive: outcome [5] | outcome [6] | caspase-3 activation [7] -0.459% | outcome [8] | outcome [9] | outcome [10] | outcome [11] | outcome [12] | outcome [13] | outcome [14] | outcome [15] | outcome [16] | outcome [17] | outcome [18] | outcome [19]

CCCCCCCCCCCCCCCC(=O)OC/C=C(C)/C=C/C=C(C)/C=C/C1=C(C)CCCC1(C)C
inactive: outcome [19]

NCCCC(=O)O
inactive: Potency [4] | outcome [20] | Potency [2] | outcome [19] | outcome [3]

CCCCCCCCCC(=O)O
inactive: outcome [5] | outcome [6] | caspase-3 activation [7] -4.13% | outcome [8] | outcome [9] | outcome [10] | outcome [11] | outcome [12] | outcome [13] | outcome [14] | outcome [15] | outcome [16] | outcome [17] | outcome [18] | outcome [19]

COc1ccc2[nH]c(=O)c3c(c2c1)OC(C)(C)C=C3
inactive: Potency [4] | outcome [19] | outcome [3]

COC(C)=O
inactive: outcome [5] | outcome [6] | caspase-3 activation [7] -0.555% | outcome [8] | outcome [9] | outcome [10] | outcome [11] | outcome [12] | outcome [13] | outcome [14] | outcome [15] | outcome [16] | outcome [17] | outcome [18] | outcome [19]

C1CNCCN1
inactive: outcome [19]

CN(C)Cc1ccccc1
inactive: outcome [5] | outcome [6] | caspase-3 activation [7] 0.691% | outcome [8] | outcome [9] | outcome [10] | outcome [11] | outcome [12] | outcome [13] | outcome [14] | outcome [15] | outcome [16] | outcome [17] | outcome [18] | outcome [19]

O=C(O)CC(O)(CC(=O)O)C(=O)O
inactive: outcome [5] | outcome [6] | outcome [8] | outcome [9] | outcome [10] | outcome [11] | outcome [12] | outcome [13] | outcome [14] | outcome [15] | outcome [16] | outcome [17] | outcome [18] | outcome [19]
active: caspase-3 activation [7] 101%

CN(C)CCCn1cc(C2=C(c3c[nH]c4ccccc34)C(=O)NC2=O)c2ccccc21
inactive: outcome [1]

Cc1ccc(OC[C@H](O)[C@H](C)NC(C)C)c2c1CCC2
inactive: Potency [4] | outcome [20] | outcome [1]
